Screening data from PubChem BioAssay.
HepG2 tox: HepG2 cytotoxicity, counter-screen for TGF-b inhibitors. Potency, µM (doses to about 46.1 µM), hits mostly cytotoxic. 410,000 compounds, 0.76% hits. HepG2 CAGA-GFP viability, ATP luminescence, 18 h
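CellTiter-Glo luminescence gave cytotoxicity after 18 hours at 37 degrees C. The cells were HepG2 CAGA-GFP in 1% FBS DMEM, stimulated with 500 pg/mL TGF-beta after compound addition. %Activity was normalised to no-cell wells (complete cell-killing) and DMSO (no toxicity), and curves were fitted and classified.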
IL-1B inflam inh: inhibitors of inflammasome signaling (IL-1 beta secretion) | AID 743279 | activity change, % at 57.5 µM | 360,000 compounds, 4.7% hits | THP-1 LPS/ATP IL-1B secretion, AlphaLISA, 16 h; hits give low values; in the data active means activity change below about -50%; inconclusive means mostly about -30% to -49%
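THP-1 cells pretreated 1 hr with compounds (up to 57.5 uM final), then stimulated with LPS (250 ng/mL final) plus ATP (1.25 mM final); secreted IL-1B measured by AlphaLISA after 16 hr, decreased signal indicating inhibition.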
TGFb inhibitor: inhibitors of TGF-b signaling | HepG2 CAGA-GFP TGF-b/SMAD3 reporter, GFP fluorescence, 18 h; TGF-beta stimulated, 500 pg/mL final | AID 588855 | Potency, µM (doses to about 46.1 µM), usual class: inhibitors | 410,000 compounds, 1.2% hits; further: nearly all actives have a fitted effect of over 65% in size
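Cell-based qHTS in HEPG2 carrying a CAGA-GFP Smad reporter; compounds added before 500 pg/mL final TGF-beta, 18 h incubation at 37 degrees C, GFP fluorescence quantified per cell by imaging cytometry.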
DT40 TDP1 no CPT: qHTS for Inhibitors of human tyrosyl-DNA phosphodiesterase 1 (TDP1): qHTS in cells in absence of CPT; DT40 Tdp1-/- hTDP1 cells, no CPT, ATP luminescence, 48 h; Potency, µM (series often up to 46.2 µM), hits mostly inhibitors; 420,000 compounds, 15% hits; further: nearly all actives have a fitted effect of over 55% in size
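Growth of hTDP1-complemented DT40 Tdp1-knockout cells is measured by ATP luminescence after at least 48 hr compound exposure at 37 °C, with DMSO substituting for the 20 nM CPT used in the parallel screen.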
TDP1 cell CPT: growth inhibition of DT40 Tdp1-/-;hTDP1 cells with camptothecin (screen for TDP1 inhibitors); chicken DT40 Tdp1-/-;hTDP1 cells + 20 nM CPT, ATP luminescence, 48 h; Potency, µM (doses to about 46.2 µM), usual class: inhibitors; 420,000 compounds, 12% hits; further: nearly all actives have a fitted effect of over 55% in size
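Cell growth measured by CellTiter-Glo luminescence after a minimum 48 h, 37 C compound exposure with 20 nM CPT in Tdp1-knockout DT40 cells stably expressing hTDP1, seeded 400/well; qHTS titration format.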
TDP1 block: TDP1 (human) enzyme inhibition; Potency, µM (series often up to 130 µM), hits mostly inhibitors; AID 485290; 350,000 compounds, 0.28% hits; Q9NUW8; recombinant TDP1, AlphaScreen DNA substrate cleavage; further: nearly all actives have a fitted effect of over 40% in size
Target sequence (Q9NUW8 whole entry, looked up): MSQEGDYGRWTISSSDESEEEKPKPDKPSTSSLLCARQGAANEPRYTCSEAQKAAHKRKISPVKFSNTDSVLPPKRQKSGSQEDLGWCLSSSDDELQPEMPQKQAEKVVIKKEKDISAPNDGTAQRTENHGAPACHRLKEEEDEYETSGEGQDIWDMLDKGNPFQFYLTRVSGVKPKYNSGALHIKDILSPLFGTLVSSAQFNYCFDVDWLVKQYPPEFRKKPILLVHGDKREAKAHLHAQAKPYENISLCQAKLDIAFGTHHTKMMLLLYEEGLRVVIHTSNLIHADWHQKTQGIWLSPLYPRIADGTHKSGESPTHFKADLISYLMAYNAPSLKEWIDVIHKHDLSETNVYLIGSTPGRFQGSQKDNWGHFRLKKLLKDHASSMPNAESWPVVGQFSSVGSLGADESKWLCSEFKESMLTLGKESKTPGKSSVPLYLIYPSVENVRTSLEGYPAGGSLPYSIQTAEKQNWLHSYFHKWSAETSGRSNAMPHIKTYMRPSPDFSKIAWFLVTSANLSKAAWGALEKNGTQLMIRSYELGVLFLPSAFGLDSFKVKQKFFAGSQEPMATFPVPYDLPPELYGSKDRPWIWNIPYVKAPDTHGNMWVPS
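Here, a 5' biotin and 3' phosphotyrosine-FITC DNA oligonucleotide reports Tdp1 activity: intact substrate bridges AlphaScreen beads, while cleavage leaves a 3' phosphate and drops signal. All incubations at room temperature.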
Each line names hits and unclear results; the compound was inactive in the other large screens; ! = a repeat was not active. Rows were chosen to be rich in hits. Some 19% of all compounds tested hit in one or more screens of this group. Unless noted, the call rests on the fitted dose curve; in most records, active means well fitted curve in the direction sought with a large enough effect; inconclusive means small, poorly fitted or top-dose-only effect, or another doubt; inactive means no such curve, though single readings can be large; an effect the other way counts as inactive or inconclusive.

Cc1ccc(C#CC[N+](C)(C)CC#Cc2ccccc2)cc1	IL-1B inflam inh -77.2, DT40 TDP1 no CPT 1.84µM, TDP1 cell CPT 2.06µM
Cc1nc2ccccc2nc1CN1CCOc2ccc(CN3CCc4sccc4C3)cc2C1	none (no result: HepG2 tox, IL-1B inflam inh, TGFb inhibitor, TDP1 block)
Cc1ccc(CNC(=O)Cc2ccc(-n3cccc3)cc2)cc1	DT40 TDP1 no CPT 0.82µM, TDP1 cell CPT 1.3µM
CC/C=C\C/C=C\C/C=C\CCCCCCCC(=O)O	TDP1 block 5µM!
OC1OC[C@H](O)[C@@H](O)[C@H]1O (stereo not given in full)	none (no result: HepG2 tox, IL-1B inflam inh, TGFb inhibitor, DT40 TDP1 no CPT, TDP1 cell CPT)
Cn1c(SCC(=O)N/N=C/c2ccc([N+](=O)[O-])s2)nnc1-c1ccc(Cl)cc1	IL-1B inflam inh inconclusive, TGFb inhibitor inconclusive, DT40 TDP1 no CPT 21µM, TDP1 cell CPT 13µM
CC1CCCC(NC(=O)CN2CCN(S(=O)(=O)c3ccc(Br)s3)CC2)C1C (stereo not given)	IL-1B inflam inh inconclusive, DT40 TDP1 no CPT 18µM, TDP1 cell CPT inconclusive
CCOC(=O)C1(C)CCN1C(=O)COc1ccccc1 (stereo not given)	none (no result: TDP1 block)
CC(C)Nc1ccc(C(CC(N)=O)NC(=O)Cc2ccc(Br)cc2)cc1[N+](=O)[O-] (stereo not given)	DT40 TDP1 no CPT 21µM, TDP1 cell CPT 13µM
CCN(CC)CC#Cc1ccc(C)cc1	none (no result: TDP1 block)
N#Cc1ccc(C23CC4(C2)[C@H](CN(Cc2ccc(C(F)(F)F)cc2)[C@@H]4c2ccccc2)C3c2ccc(Cl)nc2)cc1 (stereo not given in full)	none (no result: HepG2 tox, IL-1B inflam inh, TGFb inhibitor, DT40 TDP1 no CPT, TDP1 cell CPT)
CCOc1ccc(CCN2C(=S)N([C@@H](CC(C)C)CN3CCCC3CN3C(=S)NC[C@@H]3CC(C)C)C[C@@H]2Cc2ccc(O)cc2)cc1 (stereo not given in full)	IL-1B inflam inh inconclusive, TGFb inhibitor inconclusive, DT40 TDP1 no CPT inconclusive, TDP1 cell CPT 18µM (no result: TDP1 block)
CCOC(=O)COc1c(Cl)cc(C2NC(=S)NC(c3ccccc3)=C2C(C)=O)cc1OC (stereo not given)	IL-1B inflam inh -95, TGFb inhibitor inconclusive
CCC(NC(=O)c1cc(COc2ccc(F)cc2Cl)on1)c1ccncc1 (stereo not given)	IL-1B inflam inh inconclusive, DT40 TDP1 no CPT 23.1µM, TDP1 cell CPT 23.1µM
Cc1ccc(-c2csc(NCCc3nc4cc(Cl)c(Cl)cc4n3CCCO)n2)cc1	IL-1B inflam inh -56, TGFb inhibitor inconclusive, DT40 TDP1 no CPT inconclusive, TDP1 cell CPT inconclusive (no result: TDP1 block)
CN(C(=O)CSc1nc2ccccc2n1CC(=O)N(C)C1CCCCC1)c1ccc(F)cc1	DT40 TDP1 no CPT 29µM, TDP1 cell CPT inconclusive (no result: IL-1B inflam inh)
Cc1oc2ncn(CC(C)C)c(=O)c2c1C(=O)NCCCN1CCCCC1C (stereo not given)	none (no result: IL-1B inflam inh)
COc1ccc(Cl)cc1N=Cc1c(O)c2ccccc2oc1=O	DT40 TDP1 no CPT inconclusive, TDP1 cell CPT 16.4µM
O=C(N/N=C/c1cn(Cc2cccc(F)c2)c2ccccc12)c1cc(O)cc(O)c1	TGFb inhibitor inconclusive, TDP1 block 0.631µM
CN1C(=O)CSc2ccc(NC(=O)Nc3ccccn3)cc21	IL-1B inflam inh -60, TGFb inhibitor inconclusive, DT40 TDP1 no CPT inconclusive, TDP1 cell CPT 29µM
CC1N(C(=O)N2CCOCC2)CCN1S(=O)(=O)c1ccc(Cl)cc1 (stereo not given)	none (no result: TDP1 block)
CC(=Nc1ccccc1)C1=C(O)C(Cc2ccc(F)cc2)NC1=O (stereo not given)	DT40 TDP1 no CPT 1.2µM, TDP1 cell CPT 1µM (no result: TDP1 block)
COCCn1c(=O)c(-c2ccc(OC)cc2)nc2cnc(Oc3ccccc3)nc21	none (no result: HepG2 tox, IL-1B inflam inh, TGFb inhibitor, TDP1 block)
CC(=O)C1=NN(c2ccccc2)C(c2ccc3c(c2)OCO3)N1c1ccccc1 (stereo not given)	DT40 TDP1 no CPT inconclusive, TDP1 cell CPT inconclusive
